Reference: ChEMBL document CHEMBL1201862, “PubChem BioAssay data set” (2004)

species: Homo sapiens; assay: Quantitative High-Throughput Screen for Compounds Blocking the Interaction Between CBF-beta and RUNX1 for the Treatment of Acute Myeloid Leukemia: Summary. [Related pubchem assays (depositor defined):AID1477, AID504370, AID504374, AID504375]; assay type: functional

SMILES	Potency
c1coc(-c2ccnc3ncnn23)c1	100 nM (active)
O=C1C2C3C=CC(C4CC34)C2C(=O)N1/N=C/c1cccs1 (stereo not given)	112 nM (active)
COC(=O)c1ccc(C)c(-n2c(C)cc(C=O)c2C)c1	112 nM (active)
CN1CCCN(C(=O)/C=C/c2ccc(Cl)cc2Cl)CC1	126 nM (active)
COC(=O)c1ccc(N=NNc2ccc(C(=O)OC)cc2)cc1	112 nM (active)
CCOc1ccc(CN(C)CC(=O)Nc2cc(C)c(C)cc2[N+](=O)[O-])cc1.CN(C)C=O	141 nM (active)
N[C@@H](CCCCNC(=O)CCCC[C@@H]1SC[C@H]2NC(=O)N[C@H]12)C(=O)O	398 nM (active)
O=C(O)c1cccc(NC(=S)N/N=C/c2cccc(O)c2)c1	141 nM (active)
COc1cc([N+](=O)[O-])cc(/C=N/NC(=O)c2ccc(C)nc2)c1O	141 nM (active)
NNc1nc2cccnc2n(CCNc2ncc(C(F)(F)F)cc2Cl)c1=O	126 nM (active)
